Here are results for 29 compounds from PubChem BioAssay AID489042 (NMMLSC, 2010).

Values joined by “and” are separate entries in the source; they are usually repeats but may differ in a detail not shown here. Equal values may be shown once. Some structures have more than one record in an assay (separate samples or runs), and their calls can disagree. Active and inactive are the calls of the source. Cut-off read from the data, not from the text of the source: active = inhibition score above about 11; inactive = the rest.

The nature of the assay: S. cerevisiae short- and long-term growth effects – BY4741, OD595, 24 h, dose response (AID 489042). The note with it: stronger effect = higher value.
For the compound `CCN(CC)C(=O)CSc1nnc(-c2cccc(OC)c2)o1`, the inhibition score is 0 (inactive).

Consider `COc1cccc2nc3cc(C)c(C)cc3nc12`, for which the inhibition score is 10 (inactive).

Take `CC(C)OC(=O)CSc1nnc(-c2ccc(Cl)cc2Cl)o1`: the inhibition score is 0 (inactive).

Turning to `COc1ccc2nc3ccccc3nc2c1`, the inhibition score was 10 (inactive) and 21 (active).

Turning to `COc1ccc2c3c(cccc13)N(C)N=C2C`, the inhibition score was 10 (inactive).

With `O=C(O)c1cnc2ccccc2n1`, the inhibition score was 0 (inactive).

For `N#CC(c1nc2ccccc2nc1N1CCCC1)S(=O)(=O)c1ccccc1` (centres undefined), the inhibition score is 0 (inactive).

Consider `O=C(CN1CCN(c2ccccn2)CC1)Nc1ccccc1F`, for which the inhibition score is 0 (inactive).

As for `CC(=O)Nc1ccc2nc3ccccc3nc2c1`, the inhibition score was 0 (inactive).

Consider `COc1ccc2nc3ccccc3nc2c1NC(=O)c1ccccc1Cl`, for which the inhibition score was 0 (inactive).

For `O=C(OCc1c(F)cccc1Cl)c1cnc2ccccc2n1`, the inhibition score was 0 (inactive).

With `CCN(CC)C(=O)c1cccc2nc3ccccc3nc12`, the inhibition score was 0 (inactive).

Consider `Cc1cc2nc3ccc(N(C)C)cc3nc2cc1N`, for which the inhibition score is 0 (inactive).

In the case of `CSc1nnc2c3cc(F)ccc3n(C)c2n1`, the inhibition score is 21 (active).

`O=C(Nc1cccc(Cl)c1)Nc1ccc2nccnc2c1`: the inhibition score was 0 (inactive).

With `O=C(c1cccc2nc3ccccc3nc12)N1CCOCC1`, the inhibition score was 0 (inactive).

As for `C=CCOn1c(=O)c(-c2cccs2)[n+]([O-])c2ccccc21`, the inhibition score is 0 (inactive).

Take `CN(C)CCNc1ncnc2c1cnn2-c1ccc(Cl)cc1`: the inhibition score is 0 (inactive).

As to `COc1ccc2cc(C3CC(c4ccco4)=NN3S(=O)(=O)c3ccccc3)c(Cl)nc2c1` (centres undefined), the inhibition score is 0 (inactive).

For `CC(=O)[C@@]1(O)CCC2C3CC[C@H]4C[C@@H](O)CC[C@]4(C)C3CC[C@@]21C` (some centres undefined), the inhibition score was 0 (inactive).

In the case of `CCN(CC)C(=O)c1ccc2nc3ccccc3nc2c1`, the inhibition score was 0 (inactive).

Regarding `CCCCCNC(=O)C(=O)C1C(=O)Nc2ccccc21` (centres undefined), the inhibition score was 10 (inactive).

For the compound `CC(C)(C)n1nc(-c2ccc(Cl)cc2)c2c(N)ncnc21`, the inhibition score was 21 (active).

For the compound `C=CCSc1nnc(-c2ccc([N+](=O)[O-])cc2)o1`, the inhibition score was 10 (inactive).

`O=C(Nc1ccc2nc3ccccc3nc2c1)c1ccc(Br)cc1`: the inhibition score was 0 (inactive).

As for `CC(C)CSc1nnc2c3ccccc3n(C)c2n1`, the inhibition score was 0 (inactive).

Take `O=C(/C=C/c1cccs1)NC(=S)NNC(=O)Cc1cccs1`: the inhibition score was 21 (active).

For the compound `O=C(/C=C/c1ccccc1)NC(=S)NNC(=O)Cc1cccs1`, the inhibition score was 21 (active).

Turning to `CC(C)(C)n1nc(-c2ccc(F)cc2)c2c(N)ncnc21`, the inhibition score is 21 (active).
